# In PubChem BioAssay AID1159580 (chemical genetic matrix, 2015):
# Hit rate of the full screen: of about 5,500 compounds, about 2,000 (36%) were called active. Not shown: some 18% with an inconclusive outcome. This is one part of the list. Values without a mark were called inactive. No stated cut-off is given here; in the data, active means normalized growth mostly below about 0.91 (no sharp cut-off); inconclusive means no clear call, values can overlap the other calls; inactive means mostly above about 0.92.
# Test: chemical genetic growth profiling, strain panel (AID 1159580);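 further: tested at 20 µM; growth read once vehicle control cultures reached saturation at 30 °C; 1 = growth at the plate median or of vehicle wells; lower values mean less growth of the strain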
# Conditions: growth OD
structure (smiles),measurement,setting,value
COC(=O)[C@]1(C)CC[C@]2(C)CC[C@]3(C)C4=CC=C5C(=CC(=O)C(O)=C5C)[C@]4(C)CC[C@@]3(C)[C@@H]2C1,normalized growth,"S. cerevisiae deletion strains, locus YJR043C, strain POL32, active compounds read low",0.646 (active)
same,normalized growth,"S. cerevisiae deletion strains, locus YJR075W, strain HOC1, active compounds read low",0.794 (active)
same,normalized growth,"S. cerevisiae deletion strains, locus YKL009W, strain mrt4, active compounds read low",1.06
same,normalized growth,"S. cerevisiae deletion strains, locus YKL068W, active compounds read low",0.961
same,normalized growth,"S. cerevisiae deletion strains, locus YKL085W, strain MDH1 (second series), active compounds read low",1.01
same,normalized growth,"S. cerevisiae deletion strains, locus YKL085W, strain MDH1, active compounds read low",1.01
same,normalized growth,"S. cerevisiae deletion strains, locus YKL160W, strain elf1, active compounds read low",0.702 (active)
same,normalized growth,"S. cerevisiae deletion strains, locus YKL190W, strain CNB1, active compounds read low",0.712 (active)
same,normalized growth,"S. cerevisiae deletion strains, locus YKR001C, strain vps1, active compounds read low",0.793 (active)
same,normalized growth,"S. cerevisiae deletion strains, locus YKR026C, strain gcn3, active compounds read low",0.941
same,normalized growth,"S. cerevisiae deletion strains, locus YKR091W, strain srl3, active compounds read low",0.995
same,normalized growth,"S. cerevisiae deletion strains, locus YLL001W, strain dnm1, active compounds read low",0.729 (active)
same,normalized growth,"S. cerevisiae deletion strains, locus YLL026W, active compounds read low",0.887 (active)
same,normalized growth,"S. cerevisiae deletion strains, locus YLL041C, strain sdh2, active compounds read low",0.929
same,normalized growth,"S. cerevisiae deletion strains, locus YLR027C, strain aat2, active compounds read low",0.719 (active)
same,normalized growth,"S. cerevisiae deletion strains, locus YLR039C, strain RIC1, active compounds read low",0.406 (active)
same,normalized growth,"S. cerevisiae deletion strains, locus YLR058C, strain SHM2, active compounds read low",0.615 (active)
same,normalized growth,"S. cerevisiae deletion strains, locus YLR102C, strain apc9, active compounds read low",0.983
same,normalized growth,"S. cerevisiae deletion strains, locus YLR221C, strain rsa3, active compounds read low",0.752 (active)
same,normalized growth,"S. cerevisiae deletion strains, locus YLR258W, strain gsy2, active compounds read low",0.802 (active)
same,normalized growth,"S. cerevisiae deletion strains, locus YLR262C, strain YPT6 (second series), active compounds read low",0.394 (active)
same,normalized growth,"S. cerevisiae deletion strains, locus YLR262C, strain YPT6, active compounds read low",0.45 (active)
same,normalized growth,"S. cerevisiae deletion strains, locus YLR268W, strain sec22, active compounds read low",0.832 (active)
same,normalized growth,"S. cerevisiae deletion strains, locus YLR320W, strain mms22, active compounds read low",0.495 (active)
same,normalized growth,"S. cerevisiae deletion strains, locus YLR330W, strain CHS5, active compounds read low",0.64 (active)
same,normalized growth,"S. cerevisiae deletion strains, locus YLR342W, strain FKS1 (second series), active compounds read low",0.71 (active)
same,normalized growth,"S. cerevisiae deletion strains, locus YLR342W, strain FKS1, active compounds read low",0.59 (active)
same,normalized growth,"S. cerevisiae deletion strains, locus YLR357W, strain rsc2, active compounds read low",0.824 (active)
same,normalized growth,"S. cerevisiae deletion strains, locus YLR370C, strain arc18, active compounds read low",0.797 (active)
same,normalized growth,"S. cerevisiae deletion strains, locus YLR371W, strain rom2, active compounds read low",0.948
same,normalized growth,"S. cerevisiae deletion strains, locus YLR384C, strain iki3, active compounds read low",0.96
same,normalized growth,"S. cerevisiae deletion strains, locus YLR418C, strain cdc73, active compounds read low",0.383 (active)
same,normalized growth,"S. cerevisiae deletion strains, locus YML016C, strain PPZ1, active compounds read low",0.781 (active)
same,normalized growth,"S. cerevisiae deletion strains, locus YML032C, strain rad52, active compounds read low",0.873 (active)
same,normalized growth,"S. cerevisiae deletion strains, locus YML120C, strain ndi1, active compounds read low",0.819 (active)
same,normalized growth,"S. cerevisiae deletion strains, locus YML124C, strain tub3, active compounds read low",0.956
same,normalized growth,"S. cerevisiae deletion strains, locus YMR058W, strain fet3, active compounds read low",0.115 (active)
same,normalized growth,"S. cerevisiae deletion strains, locus YMR078C, strain ctf18, active compounds read low",0.934
same,normalized growth,"S. cerevisiae deletion strains, locus YMR125W, strain sto1, active compounds read low",0.812 (active)
same,normalized growth,"S. cerevisiae deletion strains, locus YMR205C, strain PFK2, active compounds read low",0.56 (active)
same,normalized growth,"S. cerevisiae deletion strains, locus YMR223W, strain ubp8, active compounds read low",0.85 (active)
same,normalized growth,"S. cerevisiae deletion strains, locus YMR231W, strain pep5, active compounds read low",0.863 (active)
same,normalized growth,"S. cerevisiae deletion strains, locus YMR263W, strain SAP30, active compounds read low",0.803 (active)
same,normalized growth,"S. cerevisiae deletion strains, locus YMR307W, strain GAS1, active compounds read low",0.65
same,normalized growth,"S. cerevisiae deletion strains, locus YNL067W, strain RPL9B, active compounds read low",0.803 (active)
same,normalized growth,"S. cerevisiae deletion strains, locus YNL071W, strain lat1, active compounds read low",0.347 (active)
same,normalized growth,"S. cerevisiae deletion strains, locus YNL128W, strain TEP1, active compounds read low",0.548 (active)
same,normalized growth,"S. cerevisiae deletion strains, locus YNL209W, strain ssb2, active compounds read low",0.454 (active)
same,normalized growth,"S. cerevisiae deletion strains, locus YNL233W, strain BNI4, active compounds read low",0.811 (active)
same,normalized growth,"S. cerevisiae deletion strains, locus YNL248C, strain rpa49, active compounds read low",0.887 (active)
same,normalized growth,"S. cerevisiae deletion strains, locus YNL250W, strain rad50, active compounds read low",0.934
same,normalized growth,"S. cerevisiae deletion strains, locus YNL271C, strain bni1, active compounds read low",0.894 (active)
same,normalized growth,"S. cerevisiae deletion strains, locus YNL298W, strain CLA4, active compounds read low",0.957
same,normalized growth,"S. cerevisiae deletion strains, locus YNL307C, strain MCK1, active compounds read low",0.754 (active)
same,normalized growth,"S. cerevisiae deletion strains, locus YNL322C, strain KRE1 (second series), active compounds read low",0.978
same,normalized growth,"S. cerevisiae deletion strains, locus YNL322C, strain KRE1, active compounds read low",0.772 (active)
same,normalized growth,"S. cerevisiae deletion strains, locus YNR049C, strain mso1, active compounds read low",0.878 (active)
same,normalized growth,"S. cerevisiae deletion strains, locus YNR052C, strain pop2, active compounds read low",0.888 (active)
same,normalized growth,"S. cerevisiae deletion strains, locus YOL006C, strain TOP1, active compounds read low",0.317 (active)
same,normalized growth,"S. cerevisiae deletion strains, locus YOL012C, strain htz1",0.412
same,normalized growth,"S. cerevisiae deletion strains, locus YOL147C, strain pex11, active compounds read low",0.91 (active)
same,normalized growth,"S. cerevisiae deletion strains, locus YOR001W, strain rrp6, active compounds read low",0.918
same,normalized growth,"S. cerevisiae deletion strains, locus YOR061W, strain CKA2, active compounds read low",0.744 (active)
same,normalized growth,"S. cerevisiae deletion strains, locus YOR069W, strain VPS5, active compounds read low",0.836 (active)
same,normalized growth,"S. cerevisiae deletion strains, locus YOR070C, strain gyp1, active compounds read low",0.678 (active)
same,normalized growth,"S. cerevisiae deletion strains, locus YOR080W, strain dia2, active compounds read low",0.757 (active)
same,normalized growth,"S. cerevisiae deletion strains, locus YOR083W, strain WHI5, active compounds read low",0.757 (active)
same,normalized growth,"S. cerevisiae deletion strains, locus YOR106W, strain vam3, active compounds read low",0.574 (active)
same,normalized growth,"S. cerevisiae deletion strains, locus YOR136W, strain idh2, active compounds read low",0.961
same,normalized growth,"S. cerevisiae deletion strains, locus YOR144C, strain elg1, active compounds read low",0.908 (active)
same,normalized growth,"S. cerevisiae deletion strains, locus YOR184W, strain ser1, active compounds read low",0.645 (active)
same,normalized growth,"S. cerevisiae deletion strains, locus YOR265W, strain rbl2, active compounds read low",0.747 (active)
same,normalized growth,"S. cerevisiae deletion strains, locus YOR270C, strain vph1, active compounds read low",0.472 (active)
same,normalized growth,"S. cerevisiae deletion strains, locus YOR290C, strain snf2, active compounds read low",0.515 (active)
same,normalized growth,"S. cerevisiae deletion strains, locus YOR316C, strain cot1, active compounds read low",0.962
same,normalized growth,"S. cerevisiae deletion strains, locus YPL051W, strain arl3, active compounds read low",0.448 (active)
same,normalized growth,"S. cerevisiae deletion strains, locus YPL078C, strain atp4, active compounds read low",0.65 (active)
same,normalized growth,"S. cerevisiae deletion strains, locus YPL106C, strain sse1, active compounds read low",0.854
same,normalized growth,"S. cerevisiae deletion strains, locus YPL240C, strain hsp82, active compounds read low",0.81 (active)
same,normalized growth,"S. cerevisiae deletion strains, locus YPL241C, strain CIN2, active compounds read low",0.898 (active)
same,normalized growth,"S. cerevisiae deletion strains, locus YPR119W, strain clb2, active compounds read low",0.957
same,normalized growth,"S. cerevisiae deletion strains, locus YPR141C, strain kar3, active compounds read low",0.943
same,normalized growth,"S. cerevisiae deletion strains, locus YPR163C, strain tif3, active compounds read low",0.888 (active)
same,normalized growth,"S. cerevisiae deletion strains, locus YPR167C, strain met16, active compounds read low",0.917 (active)
same,normalized growth,"S. cerevisiae deletion strains, strain wtn01, active compounds read low",0.894 (active)
same,normalized growth,"S. cerevisiae strains, strain wild type, active compounds read low",0.572 (active)
